From PubChem
TGFb inhibitor = qHTS for Inhibitors of TGF-b; HepG2 CAGA-GFP TGF-b/SMAD3 reporter, GFP fluorescence, 18 h; TGF-beta stimulated, 500 pg/mL final; Potency, µM (series often up to 46.1 µM), most hits filed as inhibitors; 1.2% of 410,000 active; AID 588855, 2011; also: nearly all actives have a fitted effect of over 65% in size
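Using HEPG2 CAGA-GFP reporter cells at 1000 cells/well, we pinned test compounds, stimulated with recombinant TGF-beta (500 pg/mL final) and measured total well GFP after 18 h.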
HT1080 IDH1KD tx = qHTS for induction of synthetic lethality in tumor cells producing 2HG: qHTS for the HT-1080-IDH1KD cell line. HT-1080 IDH1 knockdown viability, ATP luminescence, 48 h. Potency, µM (highest dose often 46.1 µM), actives largely listed as cytotoxic. AID 686971, 2013. 2% of 360,000 active
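CellTiter-Glo luminescence after 48 h compound exposure at 37 degrees C of IDH1-knockdown HT-1080 cells in 5% FBS RPMI. %Activity scaled between DMSO wells and cell-free media wells, with curves fitted and assigned curve classes.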
IL1B secr inh = qHTS for Inhibitors of Inflammasome Signaling: IL-1-beta AlphaLISA Primary Screen | 4.7% of 360,000 active | AID 743279, 2014 | THP-1 LPS/ATP IL-1B secretion, AlphaLISA, 16 h; hits give low values | activity change, % at 57.5 µM; in the data active = activity change below about -50%; inconclusive = mostly about -30% to -49%
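THP-1 cells pretreated 1 hr with compounds (up to 57.5 uM final), then stimulated with LPS (250 ng/mL final) plus ATP (1.25 mM final); secreted IL-1B measured by AlphaLISA after 16 hr, decreased signal indicating inhibition.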
Giardia killer = Small Molecules that selectively kill Giardia lamblia: qHTS | Giardia lamblia trophozoite viability | activity change, % at 7.66 µM, hits read low | 0.15% of 340,000 active | AID 540267, 2011; in the data active = activity change below about -80%; inconclusive = between about -30% and that limit;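 also: parasites exposed to compound for two days anaerobically before the ATP read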
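Trophozoites 100 cells/well + cpd; 48 hrs, 37 deg C, anaerobic. ATPLite 1-Step added, 15-30 min RT, luminescence read (ATP-based viability).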
HepG2 viability = qHTS for Inhibitors of TGF-b: Cytotox Counterscreen | HepG2 CAGA-GFP viability, ATP luminescence, 18 h | Potency, µM (doses to about 46.1 µM), most hits filed as cytotoxic | 0.76% of 410,000 active | AID 588856, 2011
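CellTiter-Glo luminescence gave cytotoxicity after 18 hours at 37 degrees C. The cells were HepG2 CAGA-GFP in 1% FBS DMEM, stimulated with 500 pg/mL TGF-beta after compound addition. %Activity was normalised to no-cell wells (complete cell-killing) and DMSO (no toxicity), and curves were fitted and classified.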
HT1080-NT tox = qHTS for induction of synthetic lethality in tumor cells producing 2HG: qHTS for the HT-1080-NT fibrosarcoma cell line; HT-1080-NT fibrosarcoma viability, CellTiter-Glo ATP luminescence, 48 h; Potency, µM (titrated, usually from 46.1 µM), usual class: cytotoxic; 1.6% of 360,000 active; AID 686970, 2013;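 also: NT is the 2HG producing partner of a matched IDH1 knockdown line; nearly all actives have a fitted effect of over 55% in size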
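Luminescent CellTiter-Glo readout after 48 hours of compound exposure at 37 degrees C defined viability of HT-1080-NT cells. Activity was normalized to DMSO wells and cell-free media wells; concentration-response curves were fitted and assigned curve classes.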
A number is an active result; . = inactive; ? = inconclusive; / = no result given; ! = not active in a repeat; [ ] = another dose, or the depositor's remark. Shown are actives, neighbours in structure and some others; about 6.5% of the full set was active somewhere. Unless noted, calls follow the shape of the dose curve; as a rule, active = well fitted curve in the direction sought with a large enough effect; inconclusive = small, poorly fitted or top-dose-only effect, or another doubt; inactive = no such curve, though single readings can be large; an effect the other way counts as inactive or inconclusive.

SMILES	TGFb inhibitor	HT1080 IDH1KD tx	IL1B secr inh	Giardia killer	HepG2 viability	HT1080-NT tox
O=C(CCS(=O)(=O)c1nc(-c2cccs2)cc(C(F)(F)F)n1)Nc1ccc(F)c(Cl)c1	20µM	/	/	/	11.2µM	/
CCCc1c(-c2ccc(Cl)cc2)ncn1Cc1ccccc1OC	/	?	.	/	/	?
COc1ccc([C@H]2CC(=O)C=C(c3cc(Cl)ccc3OC)C2)cc1	?	?	.	.	.	?
Cc1cc(C)c(S(=O)(=O)NC2CCN(Cc3ccccc3)CC2)c(C)c1	?	.	.	.	.	.
Cc1cc(C(=O)COC(=O)CN(C)S(=O)(=O)c2ccc(Cl)cc2)c(C)n1Cc1cccs1	.	.	.	.	.	.
CCN(CC)CCCNC1=C(Cl)C(=O)c2ccccc2C1=O	4.5µM	21µM	-110	.	3.2µM	?
COc1ccc(-n2nc([N+](=O)[O-])c(=NCCc3cccc(C)c3)n2O)cc1	.	.	.	-85	.	.
CC[C@H](C)[C@H]1O[C@]2(CC[C@@H]1C)C[C@@H]1C[C@@H](CC=C(C)[C@@H](O[C@H]3C[C@H](OC)[C@@H](O[C@H]4C[C@H](OC)[C@@H](O)[C@H](C)O4)[C@H](C)O3)[C@@H](C)C=CC=C3CO[C@@H]4[C@H](O)C(C)=C[C@@H](C(=O)O1)[C@]34O)O2	3.2µM	4.1µM	.	.	3.5µM	2.9µM
Cc1ccccc1NC(=O)N1CCCC(c2nc(-c3ccc(C(C)C)cc3)no2)C1 (configuration not stated)	.	.	-77	.	.	.
CC(C)(C)c1ccc(S(=O)(=O)N2CCC(O)(c3ccc(Cl)cc3)CC2)cc1	13µM	.	.	.	.	?
N#Cc1c(NC(=S)NC(=O)c2ccccc2)sc2c1CCCCC2	.	/	/	.	.	/
Cn1c(/C=C/c2ccccc2)nc2ccccc2c1=O	.	?	.	.	.	?
CCN1CCCC1CNc1ncnc2c1[nH]c1ccc(Cl)cc12 (configuration not stated)	.	?	-110	.	.	15µM
COC(=O)Cn1cc(C(=O)C2CC2)c2ccccc21	.	.	-89.1	.	.	.
Cn1cc(CN(CCCN2CCOCC2)C(=S)Nc2cccc(Cl)c2)c2ccccc21	?	?	.	.	.	?
Cc1cc2c(cc1C)NC(CC(=O)Nc1ccccc1)C(=O)N2 (configuration not stated)	.	/	/	/	.	/
Cc1ccc(-n2nc(C)c(NC(=O)COC(=O)c3ccccc3NCCO)c2C)cc1	.	.	.	.	.	.
CCCOc1ccc(C(=O)C(CN2CCOCC2)c2ccccc2)cc1 (configuration not stated)	15.8µM	16.4µM	-96.9	.	.	18.4µM
CC(C)COC(=O)c1cccc2c1-c1ccccc1/C2=N\O	14µM	?	.	.	.	?
O=C(NN=Cc1ccc(F)c(F)c1)c1ccc(NS(=O)(=O)c2cccs2)cc1	.	?	.	.	.	.
COc1cccc(CNC(=O)c2cccc(-n3c(C)nc4cccnc43)c2C)c1	?	/	/	/	.	/
COc1ccc(CN(C(=O)c2ccc3c(c2)OCCO3)C(C(=O)NC2CCCCC2)c2ccc3ncccc3c2)cc1 (configuration not stated)	.	.[9.24 µM]	.	.	.	.
COc1ccccc1N(CC(O)CN1CCC(C)CC1)S(=O)(=O)c1ccccc1 (configuration not stated)	.	.	.	.	.	.
C=CCN1C(=O)S/C(=C/c2ccsc2)C1=O	.	.	.	.	.	.
CCSc1ccc(-c2cc(NC=O)c3ncc(-c4cccc(C(=O)N(C)C)c4)n3c2)cc1	?	?	/	/	.	?
SMILES	TGFb inhibitor	HT1080 IDH1KD tx	IL1B secr inh	Giardia killer	HepG2 viability	HT1080-NT tox
COc1ccc(Nc2nc(N)nc(CCl)n2)cc1	.	23.1µM	-59.8	.	.	1.46µM
CN(CC(=O)Nc1cccc(F)c1)C(=O)c1ccc(C(=O)c2ccccc2)cc1	.	.	?	.	.	.
Cc1nn(-c2ccccc2)c(C)c1/C=N/NC(=O)CSc1nc2ccccc2c(=O)n1-c1ccc(Br)cc1	?	13µM	.	.	.	20.6µM
c1ccc(-c2nc(-n3ccnc3)nc(-n3ccnc3)n2)cc1	.	.	-84	.	.	.
COc1ccc(CNC(=O)CN(C(=O)c2ccc(CN3CCOCC3)o2)C2CCCC2)cc1	.	.	.	.	.	.
Cc1ccccc1NC1=C/C(=N\S(=O)(=O)c2ccc(C(=O)O)cc2)c2ccccc2C1=O	?	23.1µM	-90.0	.	17.8µM	23.1µM
O=C(CCc1nc2ccccc2c(=O)[nH]1)NCCN1C(=O)S/C(=C\c2ccc(OC(F)F)cc2)C1=O	.	?	.	.	10µM	.
Cc1ccccc1OCc1nnc(SCC(=O)Nc2ccc(N3CCOCC3)cc2)n1C	.	.	.	.	.	.
CC(NC(=O)c1cc2cc(Br)ccc2oc1=N)c1ccccc1 (configuration not stated)	.	.	-51	.	.	.
Cc1ccc(N2C(=O)[C@@H]3CSC(c4ccc(C(F)(F)F)cc4)N3C2=O)cc1 (some centres not stated)	.	/	/	/	.	/
COc1ccc(S(=O)(=O)N2CCOCC2)cc1NC(=O)CCNC(=O)c1ccc(Cl)cc1	.	?	.	.	.	21µM
COc1cc(/C=N/NC(=O)c2ccncc2)ccc1OC(=O)c1cccc(Br)c1	.	.	.	.	.	.
Cc1ccc(Nc2nc(N)nc(CN3CCN(Cc4ccc5c(c4)OCO5)CC3)n2)cc1Cl	.	.	?	.	11µM	?
CCn1cc(CN2CCCC(CO)(Cc3ccc(F)cc3)C2)c2ccccc21 (configuration not stated)	?	18.4µM	-65.3	.	.	?
CCOc1ccccc1CN1CCN(Cc2ccc3cc(F)ccc3n2)CC1CCO (configuration not stated)	.	.	.	.	.	.
COc1ccc(C(=O)/C=C/c2cc(OC)c(O)c(OC)c2)c(F)c1	.	?	-100.0	.	.	?
CC(=O)Oc1ccccc1N(C(C)=O)S(=O)(=O)c1ccc2ccccc2c1	.	.	.	.	.	.
Cc1ccc(C(C)C)c(OCC(O)CN2CCN(c3ccccc3F)CC2)c1 (configuration not stated)	16µM	/	/	/	.	/
CN(C)CCCNC(=O)c1cc2sc3ccccc3c2s1	.	18.4µM	-118.0	.	20µM	18.4µM
COc1cc(/C=N/N=C(N)N)ccc1OCc1ccccc1Cl	?	.	-66.5	.	.	.
Cc1ccc(S(=O)(=O)N/N=C\c2ccccc2OCc2ccccc2)cc1	?	?	.	.	.	?
CC12CCC(c3c(C(=O)O)nn(-c4ccc(F)cc4)c31)C2(C)C (configuration not stated)	.	.	.	.	.	.
CCCCCCCCNS(=O)(=O)CCNCc1ccc(OC)cc1	?	?	-61.2	.	.	.
CC1=C(/C=C/C(C)=C/C=C/C(C)=C/C(=O)Nc2ccc(O)cc2)C(C)(C)CCC1	?	16µM	-77	.	.	15µM
